Data: the supplement of paper PMC12350171
Structures can show the parent of a compound that is named as a salt. Values without a mark were called inactive.

How the values were obtained:
Details in all cases: 20 µM
[1] = test system: Salmonella enterica typhimurium; test: growth AUC normalised to DMSO control (fraction of control); higher = less growth inhibition, active = hit call of the paper
How it was run: (§1)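 Hemin and NAD were added to the medium for Haemophilus parainfluenzae. All pathogens, after two anaerobic passages, were inoculated at a starting OD578 of 0.01 into pre-reduced mGAM plates with 20 μM compound and 1% DMSO under breathable seals, and OD578 was read hourly for 24 h in three biological replicates. AUC of each growth curve was obtained with the trapezoidal rule up to the exponential-to-stationary transition and normalised to DMSO controls from the same plate.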

Shigella flexneri = test: as above
How it was run: as §1

Vibrio cholerae = test: as above
How it was run: as §1

[2] = test system: Yersinia pseudotuberculosis; test: as above
How it was run: as §1

P. vulgatus RND KO = test: growth AUC normalised to DMSO control (median) (fraction of control); higher = less growth inhibition, active = hit call of the paper
How it was run: (§2)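 After two overnight anaerobic passages, strains were inoculated at OD578 0.01 into mGAM in 96-well plates containing approved-drug library compounds at 20 μM and 1% DMSO. Growth was followed by reading OD578 hourly for 24 h within an anaerobic incubator. Area under the curve, taken by the trapezoidal rule up to the start of stationary phase, was normalised to same-plate vehicle wells, and the median of three biological replicates is listed.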

P. vulgatus WT = test: as above
How it was run: as §2

[3] = test system: S. enterica typhimurium WT; test: as above
How it was run: as §2

[4] = test system: S. enterica typhimurium tolC KO; test: as above
How it was run: as §2
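For growth AUC normalised to DMSO control (median) in this document: active when median AUC fell below 0.1.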

Row | Compound | growth AUC normalised to DMSO control [1] | growth AUC normalised to DMSO control (Shigella flexneri) | growth AUC normalised to DMSO control (Vibrio cholerae) | growth AUC normalised to DMSO control [2] | growth AUC normalised to DMSO control (P. vulgatus RND KO) | growth AUC normalised to DMSO control (P. vulgatus WT) | growth AUC normalised to DMSO control [3] | growth AUC normalised to DMSO control [4]
1 | CC(=O)O[C@]1(C(C)=O)CC[C@H]2[C@@H]3C=C(Cl)C4=CC(=O)CC[C@]4(C)[C@H]3CC[C@@]21C [Chlormadinone acetate] | 0.989 | 0.993 | 1 | 1 | 0.945 | 0.977 | 0.998 | 0.981
2 | NC1CCN(c2nc3c(cc2F)c(=O)c(C(=O)O)cn3-c2ccc(F)cc2F)C1 (stereo not given) [Tosufloxacin hydrochloride] | 0.00626 (active) | 0.0173 (active) | 0.0443 (active) | 0.0355 (active) | 0.0157 (active) | 0.012 (active) | 0.00524 (active) | 0.00501 (active)
3 | CCN(CC)CCNC(=O)c1cc(S(C)(=O)=O)ccc1OC [Tiapride hydrochloride] | 0.985 | 0.992 | 1 | 1.01 | 0.961 | 0.952 | 0.992 | 0.999
4 | COc1cc(Cc2cnc(N)nc2N)cc(OC)c1OC [Trimethoprim] | 0.197 (active) | 0.0632 (active) | 0.0115 (active) | 0.157 (active) | 0.45 | 0.259 | 0.147 | 0.132
5 | C=C1/C(=C\C=C2/CCC[C@]3(C)[C@@H]([C@H](C)/C=C/[C@@H](O)C4CC4)CC[C@@H]23)C[C@@H](O)C[C@@H]1O [Calcipotriene] | 0.987 | 0.931 | 0.972 | 0.977 | 0.931 | 0.958 | 1.01 | 0.946
6 | CC(C)NC[C@H](O)COc1ccc(CC(N)=O)cc1 [(S,-) Atenolol] | 0.988 | 0.972 | 0.996 | 1.02 | 0.985 | 0.963 | 0.987 | 0.989
7 | Cc1ncc(CO)c(CO)c1O [Pyridoxine hydrochloride] | 0.992 | 1.01 | 0.996 | 1 | 1.01 | 1.01 | 1.01 | 0.992
8 | CCN(CC)CCc1nc(-c2ccccc2)no1 [Oxolamine citrate salt] | 0.99 | 1.01 | 1.04 | 1.03 | 0.97 | 0.98 | 1.01 | 1.01
9 | CN1CCC(=C2c3ccccc3CC(=O)c3sccc32)CC1 [Ketotifen fumarate] | 1.01 | 0.999 | 0.985 | 1.01 | 0.979 | 0.997 | 1.01 | 0.999
10 | O=C(COc1ccc(Cl)cc1)N1CCN(Cc2ccc3c(c2)OCO3)CC1 [Fipexide hydrochloride] | 0.987 | 0.971 | 0.875 | 0.992 | 1 | 0.966 | 0.995 | 0.942
11 | CC(C)NCC(O)c1ccc(O)c(O)c1 (single isomer, unassigned; (+)) [(+) Isoproterenol-(+)-bitartrate salt] | 1.02 | 1.02 | 1.03 | 0.913 | 1.01 | 1.03 | 1.01 | 0.984
12 | Clc1ccc(C(Cn2ccnc2)OCc2c(Cl)cccc2Cl)c(Cl)c1 (stereo not given) [Isoconazole] | 0.997 | 1.01 | 0.949 | 1.01 | 0.95 | 0.949 | 0.995 | 0.953
13 | CCCOc1cc(N)ccc1C(=O)OCCN(CC)CC [Propoxycaine hydrochloride] | 1.02 | 1.04 | 1.07 | 1.02 | 1.01 | 1.05 | 0.997 | 0.996
14 | CC(=O)O[C@H]1C[C@@]2(C)[C@@H](C[C@@H](O)[C@H]3[C@@]4(C)CC[C@@H](O)[C@@H](C)[C@@H]4CC[C@@]32C)/C1=C(\CCC=C(C)C)C(=O)O [Fusidic acid sodium salt] | 0.997 | 0.974 | 0.927 | 0.824 (active) | 0.0166 (active) | 0.0143 (active) | 0.989 | 0.0407 (active)
15 | O=C(Nc1ccccc1)OCC(CN1CCCCC1)OC(=O)Nc1ccccc1 (stereo not given) [Diperodon hydrochloride] | 1.01 | 1.03 | 0.999 | 1.01 | 0.998 | 1.01 | 0.997 | 0.986
16 | CCN(CCO)CCCC(C)Nc1ccnc2cc(Cl)ccc12 (stereo not given) [Hydroxychloroquine sulfate] | 1 | 0.988 | 1.01 | 1.01 | 1.02 | 1.01 | 1 | 0.995
17 | CC1(C)S[C@@H]2[C@H](NC(=O)[C@H](NC(=O)N3CCNC3=O)c3ccccc3)C(=O)N2[C@H]1C(=O)O [Azlocillin sodium salt] | 0.766 (active) | 0.0935 (active) | 0.78 (active) | 0.281 (active) | 0.0105 (active) | 0.0107 (active) | 0.887 | 0.00584 (active)
18 | CCc1c2c(nc3ccc(OC(=O)N4CCC(N5CCCCC5)CC4)cc13)-c1cc3c(c(=O)n1C2)COC(=O)[C@]3(O)CC [Irinotecan hydrochloride trihydrate] | 0.999 | 1.01 | 1.01 | 0.998 | 1 | 1.1 | 1 | 0.986
19 | Cc1cccn2c(=O)c(-c3nnn[nH]3)cnc12 [Pemirolast potassium] | 0.968 | 0.946 | 0.921 | 0.964 | 0.998 | 1.01 | 0.993 | 0.995
20 | C[C@H](CCC(=O)O)[C@H]1CC[C@H]2[C@@H]3[C@H](O)C[C@@H]4C[C@H](O)CC[C@]4(C)[C@H]3CC[C@]12C [Chenodiol] | 0.991 | 0.96 | 0.988 | 1.01 | 0.922 | 0.94 | 0.998 | 1.01
21 | CC(=O)OCC(=O)[C@@]1(OC(C)=O)[C@@H](C)C[C@H]2[C@@H]3C[C@H](F)C4=CC(=O)C=C[C@]4(C)[C@@]3(F)[C@@H](O)C[C@@]21C [Diflorasone Diacetate] | 1 | 0.977 | 1.01 | 1.01 | 1 | 1.03 | 0.997 | 1
22 | CCN(Cc1ccncc1)C(=O)C(CO)c1ccccc1 (stereo not given) [Tropicamide] | 1.01 | 0.987 | 0.995 | 1 | 0.996 | 0.995 | 1.01 | 1
23 | O=C1c2c(O)cccc2Cc2cccc(O)c21 [Anthralin] | 1.02 | 0.987 | 1.03 | 1.02 | 0.861 | 0.834 | 0.989 | 0.985
24 | Oc1ccc(OCc2ccccc2)cc1 [Monobenzone] | 0.975 | 0.941 | 0.982 | 0.974 | 0.981 | 0.992 | 0.996 | 0.977
25 | O=C(NCC(O)CO)c1c(I)c(C(=O)NCC(O)CO)c(I)c(N(CCO)C(=O)CO)c1I (stereo not given) [Ioversol] | 1.01 | 1.03 | 1.07 | 1.03 | 1.03 | 1.03 | 1 | 1.01
26 | C[C@H]1C[C@@H]2[C@H]([C@@H](O)C[C@@]3(C)[C@H]2CC[C@]3(O)C(=O)CO)[C@@]2(C)C=CC(=O)C=C12 [Methylprednisolone, 6-alpha] | 0.997 | 0.998 | 0.997 | 0.993 | 0.96 | 0.982 | 1 | 1
27 | NC[C@@H]1O[C@@H](O[C@H]2[C@H](O)[C@@H](O[C@H]3O[C@H](CO)[C@@H](O)[C@H](N)[C@H]3O)[C@H](N)C[C@@H]2N)[C@@H](O)[C@H](O)[C@H]1O [Kanamycin A sulfate] | 1.01 | 1.03 | 1.05 | 1 | 1.01 | 0.992 | 1.01 | 1.01
28 | CC(C)NC(=N)NC(=N)Nc1ccc(Cl)cc1 [Proguanil hydrochloride] | 0.959 | 0.962 | 0.985 | 0.992 | 1 | 1.01 | 0.988 | 0.984
29 | CN1CCc2cccc3c2[C@H]1Cc1ccc(O)c(O)c1-3 [R(-) Apomorphine hydrochloride hemihydrate] | 0.999 | 1 | 1.01 | 1.02 | 1.02 | 1.05 | 1.01 | 0.983
30 | COCC(=O)Nc1c(I)c(C(=O)NCC(O)CO)c(I)c(C(=O)N(C)CC(O)CO)c1I (stereo not given) [Iopromide] | 1 | 1.03 | 1.06 | 1.02 | 1.05 | 1.05 | 1.02 | 1.01
